This excerpt belongs to a sample that is enriched for hits.
Tb PYK inh = T. brucei pyruvate kinase inhibition; AID 624173; TbPYK enzyme, Kinase-Glo Plus ATP luminescence, 45 min; Potency, µM (doses to about 76.8 µM), hits mostly inhibitors; 0.12% of 410,000 active; Q57TT1; further: nearly all actives have a fitted effect of over 50% in size
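Activity of T. brucei pyruvate kinase was followed by Kinase-Glo Plus luminescence after the enzyme reacted 45 min at room temperature with 130 uM ADP (final) and substrate. Test compounds were added before ADP at multiple concentrations.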
Sm TGR block = S. mansoni TGR enzyme inhibition. Q962Y6. purified TGR, DTNB reduction, TNB absorbance 405 nm. Potency, µM (highest dose often 114 µM), actives largely listed as inhibitors. 3% of 360,000 active; further: nearly all actives have a fitted effect of over 60% in size
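TGR 20 nM + NADPH 100 uM (dispensed conc.), cpd preinc 15 min RT; start with NADPH (500 uM addition) then DTNB (15 mM addition). Kinetic TNB absorbance, 405 nm filter. Four-parameter Hill fit across titration.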
LmPK inh = blocks Leishmania mexicana pyruvate kinase activity; Q27686; AID 1721; Potency, µM (top dose mostly 57.5 µM), hits mostly inhibitors; purified LmPK, Kinase-Glo ATP luminescence, 1 h; 0.37% of 290,000 active
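ATP generated from ADP (0.1 mM) and PEP (0.5 mM) by 0.1 nM LmPK over 1 h at room temperature (pH 7.2 imidazole buffer) was detected by coupled luciferase luminescence. Values were normalized to uninhibited and no-enzyme wells.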
CHX counter = counter-screen hit for Shiga toxin inhibitors, cycloheximide. cell reporter, cycloheximide protein synthesis inhibition counterscreen. max response, %. 12% of 300,000 active. AID 2314; in the data active means max response mostly above about 13%, no sharp cut-off; inactive means mostly below about 14%; further: read at 38.3 µM for the half of the compounds with a filed dose
Shiga inhibitor = blocks Shiga toxin action in Vero cells; 9.2% of 290,000 active; Vero cells, Shiga toxin protein synthesis inhibition reporter; inhibition, % at 38.7 µM; in the data active means inhibition mostly above about 28%, no sharp cut-off; inactive means mostly below about 43%
Giardia FBPA inh = blocks Giardia fructose-bisphosphate aldolase activity | A8B2U2 | purified Giardia FBPA | Potency, µM (series often up to 59.6 µM), usual class: inhibitors | 0.71% of 290,000 active | AID 2451; further: nearly all actives have a fitted effect of over 55% in size
Target sequence (A8B2U2 whole entry, looked up): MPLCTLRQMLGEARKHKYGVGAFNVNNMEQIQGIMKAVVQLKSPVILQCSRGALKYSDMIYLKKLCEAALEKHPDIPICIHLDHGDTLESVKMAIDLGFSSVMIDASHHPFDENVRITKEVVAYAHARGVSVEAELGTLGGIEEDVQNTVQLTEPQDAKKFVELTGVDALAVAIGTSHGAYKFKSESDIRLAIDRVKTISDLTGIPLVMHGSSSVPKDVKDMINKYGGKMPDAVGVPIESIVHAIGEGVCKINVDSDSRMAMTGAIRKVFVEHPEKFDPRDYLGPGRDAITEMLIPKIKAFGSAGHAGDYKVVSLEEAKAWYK
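40 nM FBPA preincubated 10 min at RT with compound (up to 57.5 uM final), then substrate plus GAPDH/TPI/NAD/arsenate coupling and diaphorase/resazurin added. Fluorescence read after 20 min at RT, 525/598 nm.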
Large screens that a line does not name were inactive. Unless noted, the call rests on the fitted dose curve; in most records, active means well fitted curve in the direction sought with a large enough effect; inconclusive means small, poorly fitted or top-dose-only effect, or another doubt; inactive means no such curve, though single readings can be large; an effect the other way counts as inactive or inconclusive.

Clc1ccc(-c2csc(N/N=C/c3cccnc3)n2)c(Cl)c1	none
OCCCc1nc2n(n1)C(c1ccccc1)C=C(c1ccc(F)cc1)N2 (stereo unspecified)	Sm TGR block 20µM
COc1ccc(NC(=O)CCC(=O)c2ccc(F)cc2)cc1	none (no result: Sm TGR block, LmPK inh, CHX counter, Shiga inhibitor, Giardia FBPA inh)
CC(=O)Nc1ccc(N2CCCC(C)C2)c([N+](=O)[O-])c1 (stereo unspecified)	none
COc1ccc(C(=O)CN2C(=O)c3ccccc3C2=O)cc1	CHX counter 30, Shiga inhibitor 58
COc1ccc(S(=O)(=O)N(C)C[C@@H]2OCc3cn(nn3)CCCC(=O)N([C@@H](C)CO)C[C@H]2C)cc1	none (no result: Sm TGR block, LmPK inh, CHX counter, Shiga inhibitor, Giardia FBPA inh)
O=C1Nc2ccccc2/C1=C/c1cnc[nH]1	none
COC(=O)c1ccccc1NC(=O)[C@H]1O[C@@H]2OC(C)(C)O[C@@H]2[C@H]2OC(C)(C)O[C@H]21	none (no result: LmPK inh, CHX counter, Shiga inhibitor, Giardia FBPA inh)
O=c1[nH]c(SCCN2CCOCC2)nc(O)c1-c1ccccc1	none
CC/C(=N/NC(=O)c1ccccc1)c1ccc(OCCN2CCOCC2)cc1	CHX counter 70, Shiga inhibitor 80
CCCCNC(=O)Cn1ncc2c(C)n(Cc3cccc(Cl)c3)c(C)c2c1=O	none (no result: LmPK inh, CHX counter, Shiga inhibitor, Giardia FBPA inh)
CC(=O)c1c(C)oc2ccc(N(C(C)=O)S(=O)(=O)c3ccc(Cl)c([N+](=O)[O-])c3)cc12	Sm TGR block 2.2µM
Clc1ccc(-c2ccc(CN3CCCCC3)o2)cc1	Sm TGR block inconclusive, CHX counter 25, Shiga inhibitor 39, Giardia FBPA inh inconclusive
CCN(CC)C(=O)C1CCCN(c2ncnc3onc(C)c23)C1 (stereo unspecified)	none (no result: LmPK inh, CHX counter, Shiga inhibitor, Giardia FBPA inh)
Cc1cc(CC(C)C)n(-c2nc3ccccc3c(=O)n2OCC(N)=O)n1	CHX counter 26, Shiga inhibitor 104
N/C(=N\OC(=O)CCC1CCCC1)c1ccc(Br)cc1	none (no result: Giardia FBPA inh)
Cc1ccc(C[C@H](C(=O)O)N2C(=O)c3ccc(C(=O)O)cc3C2=O)c(C)c1	none (no result: Tb PYK inh, LmPK inh)
Oc1ccccc1OCCOc1ccccc1OCCOc1ccccc1O	CHX counter 9.8
O=[N+]([O-])c1ccc(C[n+]2c(-c3ccccc3)cc(-c3ccccc3)cc2-c2ccccc2)cc1	none (no result: LmPK inh, CHX counter, Shiga inhibitor, Giardia FBPA inh)
COc1ccc(OCC(=O)O/N=C(\N)c2ccc(OC)cc2)cc1	none
COc1ccc(N=C(N)SCc2ccccn2)cc1	CHX counter 31, Shiga inhibitor 46
Cc1cc(NC(=O)/C=C/c2cccc(F)c2)n(-c2nc3ccccc3[nH]2)n1	none
CCn1nc(C)c(/C=N/NC(=O)c2ccoc2C)c1C	Tb PYK inh inconclusive, LmPK inh inconclusive, CHX counter 25 (no result: Giardia FBPA inh)
Cc1cc(C(=O)N/N=C/c2c(C)nn(-c3ccccc3)c2C)c(C)o1	CHX counter 42, Shiga inhibitor 59
CCCC[n+]1c(-c2ccc(Cl)cc2Cl)csc1Nc1ccccc1	none
CCOc1ccc(CNC(=O)c2ccc(NC(=O)C3=CSCCO3)cc2)cc1	CHX counter 34
C(=N\Nc1nc(-c2ccccc2)cs1)/c1cccnc1	CHX counter 46, Shiga inhibitor 61
COC(=O)CSc1nc2ccccc2o1	none
Cc1cccc(NC(=O)CC2SC(=O)N(c3ccccc3)C2=O)c1 (stereo unspecified)	Sm TGR block inconclusive
C/C(=N\NC(=O)c1cccnc1)c1c(O)cc(C)oc1=O	CHX counter 21, Shiga inhibitor 34
CCOC(=O)c1sc(NC(=O)CSc2nccn2C)nc1C	CHX counter 35, Shiga inhibitor 112 (no result: Giardia FBPA inh)
CCOC(=O)Cc1csc(NC(=O)c2cc3c(s2)CCCC3)n1	none
CCn1c(SCc2nc3ccccc3[nH]2)nnc1-c1cnccn1	CHX counter 23, Shiga inhibitor 55, Giardia FBPA inh inconclusive
CCOc1ccc(NC(=O)c2cc3c(-c4ccccc4F)nn(C)c3s2)cc1	none (no result: LmPK inh, CHX counter, Shiga inhibitor, Giardia FBPA inh)
COc1ccc(NC(=O)CCCNC(=O)c2ccc(Cl)cc2)cc1S(=O)(=O)N1CCOCC1	none (no result: Sm TGR block, LmPK inh, CHX counter, Shiga inhibitor, Giardia FBPA inh)
Oc1ccc(N=C/C=C/c2ccc(Br)cc2)cc1-c1nc2ccccc2s1	Sm TGR block inconclusive, CHX counter 36, Shiga inhibitor 40, Giardia FBPA inh inconclusive (no result: Tb PYK inh)
CCOc1ccc(CNC(=O)c2ccc(NC(=O)c3nsc4ccccc34)cc2)cc1	none (no result: LmPK inh, CHX counter, Shiga inhibitor, Giardia FBPA inh)
Cc1ccc(NC(=O)CC2SC3=NCCN3C2=O)cc1 (stereo unspecified)	Sm TGR block 7.9µM
COc1ccc(CCNC(=O)c2ccc3c(c2)OCO3)cc1	CHX counter 27
Cn1c(=S)oc2ccccc21	none

High-throughput results (PubChem)
